ST2 inh – blocks human ST2 binding to IL-33; Q01638; AlphaLISA ST2-Fc/biotin-IL-33 interaction, 1 h; inhibition, % for hits at 17 µM; 78,000 compounds, 2.3% hits; in the data active means inhibition above about 30%
Target sequence (Q01638 whole entry, looked up): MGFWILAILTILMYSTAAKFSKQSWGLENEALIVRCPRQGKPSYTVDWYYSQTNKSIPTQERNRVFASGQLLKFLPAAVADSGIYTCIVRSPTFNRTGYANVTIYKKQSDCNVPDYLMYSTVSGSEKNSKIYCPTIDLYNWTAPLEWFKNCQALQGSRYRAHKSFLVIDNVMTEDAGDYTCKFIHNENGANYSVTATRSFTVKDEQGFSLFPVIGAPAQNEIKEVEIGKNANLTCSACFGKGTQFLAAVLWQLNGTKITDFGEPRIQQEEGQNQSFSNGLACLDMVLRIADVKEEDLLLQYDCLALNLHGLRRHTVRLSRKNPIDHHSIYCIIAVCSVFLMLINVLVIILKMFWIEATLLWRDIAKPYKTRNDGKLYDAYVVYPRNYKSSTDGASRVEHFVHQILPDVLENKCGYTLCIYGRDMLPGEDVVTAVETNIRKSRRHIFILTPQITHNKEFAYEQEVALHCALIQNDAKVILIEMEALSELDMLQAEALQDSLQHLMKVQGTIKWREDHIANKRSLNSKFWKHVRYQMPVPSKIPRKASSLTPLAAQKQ
Active calls of the source: *; i = inactive; ! = repeats disagree. This excerpt belongs to a sample that is enriched for hits.

SMILES | ST2 inh
O=C(OCc1ccc(O[C@@H]2O[C@H](CO)[C@@H](O)[C@H](O)[C@H]2O)c(O)c1)c1ccc(O)c(O)c1 | i
O=C(NC1CCCCC1)c1cc(=O)[nH]c2ccc(Br)cc12 | i
N#C/C(=C\c1cccc(Br)c1)c1nc2ccccc2[nH]1 | i
CCOC(=O)C1=C(C)Nc2nc(SCc3ccccc3)nn2C1c1ccccc1OC (stereo not given) | i
Cc1ccc(S(=O)(=O)N=C2C=CC(=O)c3ccccc32)c(C)c1 | 61.0%*
CC(=O)Nc1ccc(S(=O)(=O)N[C@H]2C[C@@H](c3nc(-c4ccc5c(c4)OCO5)no3)N(C)C2)cc1 | i
N#C/C(=C\c1ccc([N+](=O)[O-])cc1)c1nc(-c2ccc3c(c2)OCO3)cs1 | i
COc1ccc(C(=O)Nc2cccc(-c3nc4cc(C)ccc4o3)c2)cc1[N+](=O)[O-] | i
O=C(NCc1ccco1)c1ccc(Br)o1 | i
CSc1nc2c(sc3ccccc32)c(=O)n1-c1ccccc1 | i
C=CCN1C(=O)NC(=O)/C(=C/c2ccc(OCc3ccccc3F)cc2)C1=O | i
COc1ccc(-c2csc(/C(C#N)=C/c3cccs3)n2)cc1 | 50.0%*
Cn1cc(S(=O)(=O)CC(=O)Nc2ccc(F)cc2)c2ccccc21 | i
Cc1ccc(N2C(=O)C(N3C(=O)c4ccccc4C3=O)C2c2ccc(N(C)C)cc2)cc1F (stereo not given) | 31.0%*!
CC(C)c1ccc(NC2CCCN(C(=O)c3cccc(N4CCCC4=O)c3)C2)cc1 (stereo not given) | i
N#C/C(=C/C=C/c1ccccc1)c1nc(-c2cccs2)cs1 | 60.0%*
CC(=O)Nc1ccc(N=Cc2cc(Br)cc(Cl)c2O)cc1 | i
COc1cccc(/C=C2/SC(=Nc3ccccc3Cl)NC2=O)c1OC | 31.0%*
COc1ccc(OC)c(CNC(=O)c2cc(-c3cccs3)nc3ccccc23)c1 | i
CC(=O)c1cccc(Nc2ncnc3c2cnn3-c2cccc(C)c2)c1 | i
CCOc1ccc(C(=O)c2cccc([N+](=O)[O-])c2)cc1 | 31.0%*
CC1CCCN(c2ccc(C(F)(F)F)cn2)C1 (stereo not given) | i
COc1cc([N+](=O)[O-])ccc1N=Cc1nc(-c2ccc(Br)cc2)oc1O | i
CC1=C(C(=O)Nc2ccccc2)C(c2cccnc2)n2nc(SCc3ccccc3)nc2N1 (stereo not given) | i
CCOc1ccc(C2=C(CN(C)C)C(c3ccc(F)cc3)c3ccccc3O2)cc1 (stereo not given) | 40.0%*
SMILES | ST2 inh
CC(CNC(=O)c1cc(Cn2cnc3ccccc32)[nH]n1)N1CCCC1 (stereo not given) | i
CC(C)c1cc(Cn2nc(C3CCCNC3)n(-c3ccccc3)c2=O)on1 (stereo not given) | i
CN1CCC(NC[C@H]2O[C@@H](CO)[C@@H](O)[C@H]2N2CCN(c3cccc(C(F)(F)F)c3)CC2)CC1 | i
NS(=O)(=O)c1ccc(NC(=O)CCCOc2ccccc2)cc1 | i
COCCN1CCC(CN(CC2CCCO2)C(=O)c2ccccc2SC)CC1 (stereo not given) | i
CCSC[C@H](N)C(=O)NCc1cnn2ccccc12 | i
N#CCc1nc(-c2ccccc2)cs1 | i
CCC(=O)N1c2ccccc2-c2nnc(SC)nc2OC1c1cccc(OC)c1 (stereo not given) | i
Cc1cccc(OCC(=O)N2CCn3nc(C(=O)N4CCN(C)CC4)cc3C2)c1 | i
O=C(CC[C@@H]1CNC(=O)[C@@H]2C[C@H](NC(=S)NCCN3CCOCC3)CN12)NCc1ccccc1 | 31.0%*
O=C1NC(=O)c2cc(N=Cc3ccc(Cl)cc3)ccc21 | i
O=C(O)CCC(=O)Nc1ccc(I)cc1 | i
O=C(OC1CCCCC1)c1cc2cc(Br)ccc2oc1=O | i
CCN(Cc1ccccc1)Cc1cc(Br)c(OC)cc1OC | i
Cc1ccc(/C=C(/C#N)c2nc(-c3ccc(Br)cc3)cs2)o1 | 52.0%*
COC(=O)c1ccccc1Sc1c(-c2ccccc2)nc2sccn12 | i
COc1ccc(Cc2ccc(OC)cc2)cc1 | i
CCOc1ccc(Nc2nc(C)c([N+](=O)[O-])c(Nc3ccccc3)n2)cc1 | i
O=C(Nc1cccc([N+](=O)[O-])c1)c1ccccc1Cl | i
CC(C)Oc1ccc(C(=O)Nc2c3c(nn2-c2ccc(F)cc2)CS(=O)C3)cc1 (stereo not given) | i
O=C(CCc1ccccc1)N(c1ccc(Br)cc1)C1C=CS(=O)(=O)C1 (stereo not given) | i
Cc1ccccc1NCC(=O)c1ccc([N+](=O)[O-])cc1 | 48.0%*
CCOc1ccc(-n2c(C)nc3c(cnn3-c3ccc(F)cc3)c2=O)cc1 | i
Cc1ccc2nc(SCC(=O)Nc3ccc(F)c(F)c3)[nH]c2c1 | i
O=C1NCCN(Cc2ccc(F)c(F)c2)C1CC(=O)N1CCc2[nH]ncc2C1 (stereo not given) | i
SMILES | ST2 inh
CC1=C(C(=O)Nc2ccccc2C)C(c2ccncc2)n2nc(SCc3ccccc3)nc2N1 (stereo not given) | 33.0%*
CCN(CC)S(=O)(=O)c1ccc(-c2csc(=Nc3ccc(F)cc3)n2CCCO)cc1 | 43.0%*
CN(CCCC1CCCO1)Cc1ccc2c(c1)OCCO2 (stereo not given) | i
c1ccc(-c2ncn(C[C@@H]3CCCO3)c2-c2cccc(Cn3cccn3)c2)cc1 | i
Cc1ccc(C(=O)Nc2cccc([N+](=O)[O-])c2)cc1Cl | i
O=C(CC1SC(=Nc2ccccc2)N(c2ccccc2)C1=O)NCc1ccccc1 (stereo not given) | i
N#CC1=C(N)Oc2c(oc(CO)cc2=O)C1c1ccc(OCc2ccccc2)cc1 (stereo not given) | i
COc1ccc2c(c1)CCC1C2CC[C@@]2(C)C1CC[C@@H]2NCCCCCCN1C(=O)C=CC1=O (stereo not given in full) | 46.0%*
COc1ccc(OCc2cc(C(=O)NCC(C)O)n[nH]2)c(Cl)c1 (stereo not given) | i
O=C(Nc1nc(-c2cc3ccccc3oc2=O)cs1)c1c(F)cccc1F | i
O=C(/C=C/c1cccs1)N1CC[C@@H](N2CCN(c3ccccc3F)CC2)[C@H](O)C1 | i
N#Cc1c(NC(=O)COc2cccc3ccccc23)sc2c1CCCC2 | i
CC(C)CNC(=O)c1cc2n(n1)C(C(F)(F)F)CC(c1ccc(Cl)c(Cl)c1)N2 (stereo not given) | i
O=C(N[C@H]1C[C@H]2C(=O)NC[C@@H](CCC(=O)N3CCN(c4ccccc4)CC3)N2C1)C1CC1 | i
Cc1c(NC(=O)c2ccc(Cl)cc2)c(=O)n(-c2ccccc2)n1C | i
CC1C(=O)N(C)CCN1Cc1ccc(OCC(=O)N2CCCCC2)cc1 (stereo not given) | i
CN(Cc1cn[nH]c1-c1ccc(F)cc1)C(=O)c1ccc2cc[nH]c2c1 | i
O=S(=O)(Cc1ccccc1)c1ccc(Cl)cc1 | i
COc1ccc(C2=NN(CN3C(=O)C(=O)c4ccccc43)C(c3ccc(OC)cc3)C2)cc1 (stereo not given) | 36.0%*
COc1ccc(N=Cc2ccc(Br)c([N+](=O)[O-])c2)cc1 | 38.0%*
CCc1ccc(C2C(C#N)=C(N)Oc3n[nH]c(-c4cc(OC)c(OC)c(OC)c4)c32)cc1 (stereo not given) | i
CCC1=C(c2ccc(OC)cc2)S(=O)(=O)N(CC(=O)Nc2ccc(Br)c(C)c2)C1=O | i
COc1ccc(C2C3=C(CC(C)(C)CC3=O)Nc3nc(SC)[nH]c(=O)c32)cc1OC (stereo not given) | i
COc1cccc(NC2=C(N3CCOCC3)C(=O)c3ccccc3C2=O)c1 | 71.0%*
O=C(CN1CCCCCC1)N1CCCc2c1c(=O)oc1ccc(OCc3ccccc3)cc21 | 30.0%*
C=CCOc1ccc(/C=c2\sc3nc(-c4cccnc4)nn3c2=O)cc1 | i
COc1ccc(/C=C/CN2CCC(O)(c3ccc(C)cn3)CC2)cc1 | i
